Source: PubChem BioAssay AID1159580 (chemical genetic matrix, 2015)
Where “and” joins values, the source holds several entries; their conditions need not be identical. Identical values can stand only once. In all, about 5,500 compounds went through this assay and about 2,000 (36%) were called active. Inconclusive results (about 18%) are left out. No stated cut-off is given here; in the data, active means normalized growth mostly below about 0.91 (no sharp cut-off); inconclusive means no clear call, values can overlap the other calls; inactive means mostly above about 0.92. This is one part of the list.

Test: chemical genetic growth profiling, strain panel (AID 1159580);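 further: tested at 20 µM; growth read once vehicle control cultures reached saturation at 30 °C; 1 = growth at the plate median or of vehicle wells; lower values mean less growth of the strain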
Details: S. cerevisiae deletion strains, growth OD

Measured: normalized growth

CN1C2CCC1CC(OC(c1ccccc1)c1ccccc1N)C2 (stereo unspecified)
inactive: locus YAL013W, strain DEP1, active compounds read low 0.993 | locus YAL021C, strain ccr4, active compounds read low 0.985 | locus YAL026C, strain drs2, active compounds read low 1.01 | locus YAL030W, strain snc1, active compounds read low 0.994 | locus YAL040C, strain CLN3, active compounds read low 1.01 | locus YBL061C, strain skt5, active compounds read low 0.995 | locus YBR009C, strain hhf1, active compounds read low 0.998 | locus YBR021W, strain FUR4, active compounds read low 0.993 | locus YBR023C, strain chs3, active compounds read low 0.989 | locus YBR171W, strain sec66, active compounds read low 1 | locus YBR229C, strain ROT2, active compounds read low 0.998 | locus YBR231C, strain swc5, active compounds read low 1 | locus YBR279W, strain paf1, active compounds read low 1 | locus YCL011C, strain gbp2, active compounds read low 1 | locus YCL016C, strain dcc1, active compounds read low 0.994 | locus YCL029C, strain bik1, active compounds read low 1.03 | locus YCL061C, strain MRC1 (second series), active compounds read low 1 | locus YCL061C, strain MRC1, active compounds read low 0.997 | locus YCL069W, strain vba3, active compounds read low 1 | locus YCR088W, strain abp1, active compounds read low 0.997 | locus YDL005C, strain med2, active compounds read low 0.99 | locus YDL035C, strain GPR1, active compounds read low 1.01 | locus YDL040C, strain nat1, active compounds read low 0.991 | locus YDL074C, strain BRE1, active compounds read low 1 | locus YDL101C, strain DUN1, active compounds read low 1.01 | locus YDL134C, strain PPH21, active compounds read low 1.01 | locus YDL185W, strain tfp1, active compounds read low 1.01 | locus YDL192W, strain arf1, active compounds read low 1.02 | locus YDR001C, strain nth1, active compounds read low 1.01 | locus YDR069C, strain doa4, active compounds read low 1 | locus YDR101C, strain arx1, active compounds read low 1.01 | locus YDR137W, strain rgp1, active compounds read low 0.98 | locus YDR150W, strain NUM1, active compounds read low 1.01 | locus YDR159W, strain sac3, active compounds read low 1 | locus YDR162C, strain NBP2, active compounds read low 1 | locus YDR195W, strain ref2 0.976 | locus YDR297W, strain sur2, active compounds read low 1.01 | locus YDR318W, strain mcm21, active compounds read low 1.01 | locus YDR334W, strain swr1, active compounds read low 1 | locus YDR335W, strain msn5, active compounds read low 0.996 | locus YDR363W, strain ESC2, active compounds read low 0.962 | locus YDR388W, active compounds read low 1.01 | locus YDR392W, strain spt3, active compounds read low 1.01 | locus YDR502C, strain sam2, active compounds read low 1.01 | locus YEL003W, strain gim4, active compounds read low 1.01 | locus YEL037C, strain rad23, active compounds read low 1 | locus YEL061C, strain CIN8 (second series), active compounds read low 1.03 | locus YEL061C, strain CIN8, active compounds read low 1 | locus YER002W, strain NOP16, active compounds read low 1 | locus YER015W, strain faa2, active compounds read low 0.987 | locus YER016W, strain bim1, active compounds read low 0.991 | locus YER110C, active compounds read low 1.01 | locus YER111C, strain swi4, active compounds read low 0.989 | locus YER155C, strain BEM2 (second series), active compounds read low 0.988 | locus YER155C, strain BEM2, active compounds read low 0.996 | locus YER167W, strain BCK2, active compounds read low 1.02 | locus YFR010W, strain ubp6, active compounds read low 0.996 | locus YGL078C, strain dbp3, active compounds read low 1.01 | locus YGL086W, strain mad1, active compounds read low 1.01 | locus YGL167C, strain pmr1, active compounds read low 0.999 | locus YGL173C, strain kem1, active compounds read low 0.999 | locus YGL227W, strain vid30, active compounds read low 0.991 | locus YGL240W, strain doc1, active compounds read low 0.997 | locus YGL248W, strain PDE1, active compounds read low 1.01 | locus YGL253W, strain hxk2, active compounds read low 0.998 | locus YGR078C, strain PAC10, active compounds read low 1.01 | locus YGR135W, strain pre9, active compounds read low 1.01 | locus YGR229C, strain SMI1, active compounds read low 0.992 | locus YGR252W, strain gcn5, active compounds read low 1 | locus YHR013C, strain ard1, active compounds read low 0.979 | locus YHR027C, strain rpn1, active compounds read low 0.999 | locus YHR030C, strain SLT2, active compounds read low 1.01 and 0.978 | locus YHR079C, strain IRE1 (second series), active compounds read low 1.01 | locus YHR079C, strain IRE1, active compounds read low 0.991 | locus YHR094C, strain hxt1, active compounds read low 1.01 | locus YHR129C, strain ARP1, active compounds read low 1.01 | locus YHR142W, strain chs7, active compounds read low 1 | locus YHR200W, strain rpn10, active compounds read low 1.02 | locus YIL066C, strain RNR3, active compounds read low 0.994 | locus YIL073C, strain SPO22, active compounds read low 1.05 | locus YIL125W, strain kgd1, active compounds read low 1 | locus YIR030C, strain dcg1, active compounds read low 1.01 | locus YJL092W, strain hpr5, active compounds read low 1.01 | locus YJL095W, strain BCK1 (second series), active compounds read low 1.01 | locus YJL095W, strain BCK1, active compounds read low 1 and 0.969 | locus YJL115W, strain asf1, active compounds read low 0.997 | locus YJL129C, strain trk1, active compounds read low 1.01 | locus YJL134W, strain LCB3, active compounds read low 1.01 | locus YJL154C, strain vps35, active compounds read low 1 | locus YJL164C, strain tpk1, active compounds read low 1 | locus YJL166W, strain qcr8, active compounds read low 1.02 | locus YJL168C, strain set2, active compounds read low 1.01 | locus YJL187C, strain SWE1 (second series), active compounds read low 1.01 | locus YJL187C, strain SWE1, active compounds read low 0.998 | locus YJR043C, strain POL32, active compounds read low 1.02 | locus YJR066W, strain TOR1, active compounds read low 0.926
